Some targets named below: RELARELA (p65 homodimer) (Homo sapiens, UniProt Q04206 1-307); p50p50 homodimer (Homo sapiens, UniProt P19838 7-356); RELB subunit;p50 subunit (Homo sapiens;Homo sapiens, UniProt Q01201;P19838 120-401;7-356).
What all share (test): protein binding microarray; high values mean tight binding
Holding throughout (conditions): dsDNA, one strand shown

The target in the next assay is T1, p52p52 homodimer (Homo sapiens, UniProt Q00653 4-332).
T1 sequence: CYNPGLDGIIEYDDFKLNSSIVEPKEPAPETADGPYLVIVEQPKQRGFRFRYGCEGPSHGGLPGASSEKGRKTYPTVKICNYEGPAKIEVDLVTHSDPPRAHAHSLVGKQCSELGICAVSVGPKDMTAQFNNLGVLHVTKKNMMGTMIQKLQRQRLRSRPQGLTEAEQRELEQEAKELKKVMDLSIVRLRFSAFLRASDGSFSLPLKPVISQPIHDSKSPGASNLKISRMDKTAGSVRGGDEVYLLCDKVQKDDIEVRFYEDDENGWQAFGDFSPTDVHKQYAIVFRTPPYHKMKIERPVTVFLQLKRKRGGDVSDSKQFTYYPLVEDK

In assay [1] the target is RELA (p65) subunit of heterodimer;p50 subunit (Homo sapiens;Homo sapiens, UniProt Q04206;P19838 1-307;7-356).
Assay [2] addresses RELA (p65) subunit of heterodimer;p52 subunit (Homo sapiens;Homo sapiens, UniProt Q04206;Q00653 1-307;4-332).
For the next assay, the target named is T2, RELB subunit;p52 subunit (Homo sapiens;Homo sapiens, UniProt Q01201;Q00653 120-401;4-332).
T2 sequence 1: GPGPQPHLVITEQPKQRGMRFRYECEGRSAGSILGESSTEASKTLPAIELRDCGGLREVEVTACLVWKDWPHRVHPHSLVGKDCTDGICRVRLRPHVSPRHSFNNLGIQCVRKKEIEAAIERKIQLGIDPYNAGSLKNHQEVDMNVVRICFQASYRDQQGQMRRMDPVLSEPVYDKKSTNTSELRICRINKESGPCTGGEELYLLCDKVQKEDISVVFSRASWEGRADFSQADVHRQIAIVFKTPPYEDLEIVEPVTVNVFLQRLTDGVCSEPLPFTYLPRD
T2 sequence 2: T1 sequence

In assay [3] the target is C-Rel subunit;p50 subunit (Homo sapiens;Homo sapiens, UniProt Q04864;P19838 1-285;7-356).
Assay [4] deals with T3, C-Rel subunit;p52 subunit (Homo sapiens;Homo sapiens, UniProt Q04864;Q00653 1-285;4-332).
T3 sequence 1: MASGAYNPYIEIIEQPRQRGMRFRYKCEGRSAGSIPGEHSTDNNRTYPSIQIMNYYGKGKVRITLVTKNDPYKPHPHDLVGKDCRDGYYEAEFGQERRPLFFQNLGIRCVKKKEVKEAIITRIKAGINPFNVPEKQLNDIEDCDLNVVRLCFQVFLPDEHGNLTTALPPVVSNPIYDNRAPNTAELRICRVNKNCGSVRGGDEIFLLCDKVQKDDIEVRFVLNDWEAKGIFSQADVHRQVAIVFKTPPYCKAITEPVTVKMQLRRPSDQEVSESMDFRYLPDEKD
T3 sequence 2: T1 sequence

p50p50 homodimer, sequence (P19838 7-356): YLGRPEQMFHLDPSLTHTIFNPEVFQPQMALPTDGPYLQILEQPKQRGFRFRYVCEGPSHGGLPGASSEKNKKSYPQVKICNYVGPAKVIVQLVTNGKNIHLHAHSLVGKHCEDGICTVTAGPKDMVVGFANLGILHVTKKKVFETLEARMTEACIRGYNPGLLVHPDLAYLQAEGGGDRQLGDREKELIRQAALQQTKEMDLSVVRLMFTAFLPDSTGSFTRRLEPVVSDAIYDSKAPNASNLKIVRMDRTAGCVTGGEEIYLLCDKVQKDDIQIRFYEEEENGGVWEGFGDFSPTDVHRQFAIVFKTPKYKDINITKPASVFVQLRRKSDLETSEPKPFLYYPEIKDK
RELARELA (p65 homodimer), sequence (Q04206 1-307): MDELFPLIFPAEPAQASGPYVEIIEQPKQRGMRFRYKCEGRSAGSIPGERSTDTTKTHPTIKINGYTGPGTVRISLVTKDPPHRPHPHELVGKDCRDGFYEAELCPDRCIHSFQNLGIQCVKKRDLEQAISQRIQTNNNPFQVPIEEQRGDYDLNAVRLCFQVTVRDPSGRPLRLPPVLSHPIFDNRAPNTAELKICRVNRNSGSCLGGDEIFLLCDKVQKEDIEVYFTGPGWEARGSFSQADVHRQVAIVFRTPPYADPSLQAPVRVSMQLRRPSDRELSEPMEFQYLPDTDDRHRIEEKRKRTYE
RELA (p65) subunit of heterodimer;p50 subunit, sequence (Q04206 1-307, chain 1 of 2): as the sequence (Q04206 1-307) above
RELA (p65) subunit of heterodimer;p50 subunit, sequence (P19838 7-356, chain 2 of 2): as the sequence (P19838 7-356) above

Take CAGTGGCTCCC: the binding signal with RELARELA (p65 homodimer) was -0.478 z-score; with p50p50 homodimer it was -1.44 z-score; in the assay with p52p52 homodimer, -0.661 z-score; in assay [1], -0.743 z-score; in [2], -0.817 z-score; in the assay with RELB subunit;p50 subunit, -0.932 z-score. Further, the binding signal is -0.764 z-score in the assay with RELB subunit;p52 subunit, -1.22 z-score in [3] and -0.857 z-score in assay [4].

As for AAATTTTTCCC, the binding signal with RELARELA (p65 homodimer) came out at 3.12 z-score; with p50p50 homodimer, 1.2 z-score; with p52p52 homodimer, 1.17 z-score; in [1] it was 1.78 z-score; in assay [2] it was 1.37 z-score; with RELB subunit;p50 subunit, 1.03 z-score. For the same sequence, the binding signal with RELB subunit;p52 subunit was determined as 1.38 z-score; in assay [3], 1.97 z-score; in assay [4], 1.31 z-score.

As to CAATGACTCCT, the binding signal is -0.344 z-score with RELARELA (p65 homodimer); -1.02 z-score in the assay with p50p50 homodimer; -0.692 z-score with p52p52 homodimer; -1.08 z-score in assay [1]; -1.05 z-score in [2]; -1.12 z-score in the assay with RELB subunit;p50 subunit. The results for the binding signal (with RELB subunit;p52 subunit; in assay [3]; in assay [4]) were -0.995 z-score, -1.33 z-score and -1.13 z-score, respectively.

Consider GGGTGTTCCCC, for which the binding signal in the assay with RELARELA (p65 homodimer) worked out at 1.97 z-score; in the assay with p50p50 homodimer, 0.783 z-score; with p52p52 homodimer, 3.21 z-score; in [1] it was 2.14 z-score; in assay [2], 2.7 z-score; with RELB subunit;p50 subunit, 2.21 z-score. The binding signal with RELB subunit;p52 subunit turned out to be 2.06 z-score; in assay [3], 1.68 z-score; in assay [4], 2.56 z-score.

For the sequence AGGTGTGCCCT, the binding signal was -0.542 z-score with RELARELA (p65 homodimer); -1.63 z-score with p50p50 homodimer; -0.541 z-score with p52p52 homodimer; -0.712 z-score in [1]; -0.661 z-score in assay [2]; -0.956 z-score with RELB subunit;p50 subunit. In addition, the binding signal was -0.903 z-score with RELB subunit;p52 subunit, -0.883 z-score in assay [3] and -0.535 z-score in assay [4].

Take CAGTTACCCCC: the binding signal with RELARELA (p65 homodimer) came out at 0.379 z-score; with p50p50 homodimer it was 1.11 z-score; in the assay with p52p52 homodimer, 0.638 z-score; in [1] it was 0.953 z-score; in assay [2], 0.838 z-score; with RELB subunit;p50 subunit, 1.01 z-score. Moreover, the values for the binding signal (in the assay with RELB subunit;p52 subunit; in assay [3]; in assay [4]) were 1.4 z-score, 1.01 z-score and 0.788 z-score, respectively.

As to GGAAATTTCCT, the binding signal in the assay with RELARELA (p65 homodimer) was 3.45 z-score; in the assay with p50p50 homodimer, 0.318 z-score; in the assay with p52p52 homodimer it was 0.15 z-score; in assay [1], 1.83 z-score; in assay [2], 1.22 z-score; with RELB subunit;p50 subunit it was 0.0518 z-score. In addition, the values for the binding signal (with RELB subunit;p52 subunit; in [3]; in assay [4]) were 0.485 z-score, 0.9 z-score and 1.42 z-score, respectively.

For the sequence AGGGATCTCCC, the binding signal was 1.05 z-score with RELARELA (p65 homodimer); 0.595 z-score with p50p50 homodimer; 2.05 z-score in the assay with p52p52 homodimer; 1.2 z-score in assay [1]; 1.32 z-score in assay [2]; 1.27 z-score in the assay with RELB subunit;p50 subunit. The figures for the binding signal (in the assay with RELB subunit;p52 subunit; in assay [3]; in assay [4]) were 1.12 z-score, 0.678 z-score and 1.36 z-score, respectively.

Regarding CAGTGGGTCCT, the binding signal with RELARELA (p65 homodimer) was -0.388 z-score; with p50p50 homodimer, -1.79 z-score; with p52p52 homodimer, -0.509 z-score; in [1], -1.1 z-score; in assay [2], -0.79 z-score; in the assay with RELB subunit;p50 subunit, -0.698 z-score. For the same sequence, the binding signal with RELB subunit;p52 subunit was -0.708 z-score; in assay [3] it was -1.36 z-score; in [4], -1.08 z-score.

CGAGACGCCCC: the binding signal is -0.513 z-score in the assay with RELARELA (p65 homodimer); 0.148 z-score with p50p50 homodimer; -0.0437 z-score with p52p52 homodimer; 0.0369 z-score in assay [1]; -0.155 z-score in assay [2]; 0.237 z-score with RELB subunit;p50 subunit. The binding signal in the assay with RELB subunit;p52 subunit is 0.231 z-score; in assay [3] it was 0.27 z-score; in assay [4], -0.0784 z-score.

GGAAAGTTCCC: the binding signal with RELARELA (p65 homodimer) turned out to be 2.6 z-score; with p50p50 homodimer, 0.736 z-score; in the assay with p52p52 homodimer it was 0.736 z-score; in [1], 1.29 z-score; in assay [2] it was 1.02 z-score; in the assay with RELB subunit;p50 subunit, 0.762 z-score. Moreover, the binding signal stood at 0.686 z-score with RELB subunit;p52 subunit, 0.966 z-score in [3] and 0.929 z-score in assay [4].

As for CAGTAGCTCCT, the binding signal was -0.468 z-score with RELARELA (p65 homodimer); -1.98 z-score with p50p50 homodimer; -0.806 z-score with p52p52 homodimer; -1.09 z-score in assay [1]; -1.13 z-score in assay [2]; -1.24 z-score with RELB subunit;p50 subunit. For the same sequence, the binding signal was -1.1 z-score with RELB subunit;p52 subunit, -1.72 z-score in assay [3] and -1.02 z-score in assay [4].

As to CAGTAGGTCCC, the binding signal was 0.28 z-score with RELARELA (p65 homodimer); -0.303 z-score with p50p50 homodimer; -0.0746 z-score with p52p52 homodimer; -0.34 z-score in assay [1]; -0.347 z-score in assay [2]; 0.0687 z-score with RELB subunit;p50 subunit. The binding signal in the assay with RELB subunit;p52 subunit was -0.117 z-score; in assay [3] it was -0.43 z-score; in [4], -0.438 z-score.

With CGATTAACCCT, the binding signal in the assay with RELARELA (p65 homodimer) is -0.485 z-score; in the assay with p50p50 homodimer, -0.551 z-score; with p52p52 homodimer, -0.421 z-score; in assay [1], -0.497 z-score; in [2], -0.556 z-score; with RELB subunit;p50 subunit, -0.691 z-score. Moreover, the figures for the binding signal (with RELB subunit;p52 subunit; in assay [3]; in assay [4]) were -0.624 z-score, -0.83 z-score and -0.644 z-score, respectively.

Turning to AGGTTGGCCCC, the binding signal was -0.789 z-score in the assay with RELARELA (p65 homodimer); -0.369 z-score with p50p50 homodimer; -0.374 z-score in the assay with p52p52 homodimer; -0.277 z-score in [1]; -0.287 z-score in [2]; -0.0488 z-score with RELB subunit;p50 subunit. The results for the binding signal (with RELB subunit;p52 subunit; in assay [3]; in assay [4]) were -0.238 z-score, -0.00473 z-score and 0.0517 z-score, respectively.
